Measured values from PubChem BioAssay (EPA / NIEHS).
Results filed as inconclusive are left out. Activity calls are given as the source filed them. Rule for the calls, unless noted: active = hit-call score of the fitted dose curve at least 0.9, where 1 is the maximum; inconclusive = response in the unintended direction; inactive = score below 0.9.

What was measured:
[1] = biological target: Retinoic acid receptor alpha (Homo sapiens) (UniProt P10276); experiment: ATG_DR5_RAR_CIS: Attagene CIS-FACTORIAL HepG2 Assay for human Retinoic Acid Receptor Alpha (RARE), DR5 submotif (AID 2282934; active = hit-call score of the fitted dose curve at least 0.9, where 1 is the maximum; inactive = score below 0.9); details: HepG2 Attagene cis-factorial RARE DR5 reporter, mRNA; actives raise or lower the signal
Outline: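 Read-out: DR5-driven reporter transcript measured by RT-PCR, 6-FAM primer extension, HpaI digest and capillary electrophoresis. Human HepG2 liver cells carry transiently transfected cis-element reporter constructs; dosing lasts 24 h. Gain or loss of signal fitted against DMSO baseline.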

[2] = biological target: Hepatocyte nuclear factor 3-beta (Homo sapiens) (UniProt Q9Y261); experiment: ATG_FoxA2_CIS: Attagene CIS-FACTORIAL HepG2 Assay for human Forkhead box A2 (FOXA2) (AID 2282942; active = hit-call score of the fitted dose curve at least 0.9, where 1 is the maximum; inactive = score below 0.9); details: HepG2 cis-reporter transcription factor activity, 24 h; actives raise or lower the signal
Outline: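 Endogenous transcription factor activity was read in HepG2 cells carrying transiently transfected cis-promoter reporter units. After 24 h dosing, reporter mRNA was quantified by RT-PCR and capillary electrophoresis, and values fitted bidirectionally versus DMSO.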

[3] = ATG_FoxO_CIS: Attagene CIS-FACTORIAL HepG2 Assay for human Forkhead box O (FoxO) (AID 2282943; active = hit-call score of the fitted dose curve at least 0.9, where 1 is the maximum; inactive = score below 0.9); details: HepG2 Attagene cis-reporter, FoxO element, mRNA; actives raise or lower the signal
Outline: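 Read-out: fluorescence of 6-FAM-labelled reporter cDNA fragments resolved by capillary electrophoresis. Transiently transfected HepG2 cells were dosed for 24 h; activity fitted in both directions relative to DMSO controls.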

[4] = biological target: Hepatocyte nuclear factor 4-alpha (Homo sapiens) (UniProt P41235); experiment: ATG_HNF4a_TRANS: Attagene TRANS-FACTORIAL HepG2 Assay for human Hepatocyte Nuclear Factor 4 alpha (HNF4a) (AID 2282982); details: HepG2 HNF4a transactivation reporter, mRNA readout
Outline: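 Transient MRTU transfection of HepG2, 24 h dosing. Readout: reporter mRNA via RT-PCR + capillary electrophoresis, fluorescence; activity fit upward relative to DMSO control.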

[5] = ATG_NFI_CIS: Attagene CIS-FACTORIAL HepG2 Assay for human Nuclear Factor I (NFI) (AID 2282989; active = hit-call score of the fitted dose curve at least 0.9, where 1 is the maximum; inactive = score below 0.9); details: HepG2 cis-regulatory reporter, NFI response element transcription; actives raise or lower the signal
Outline: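 Reporter transcripts were measured by RT-PCR with fluorescent primer extension and capillary electrophoresis 24 h post-treatment. HepG2 cells carried transiently transfected cis-regulated reporter constructs reporting endogenous factor activity; gain or loss fitted against DMSO baseline.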

[6] = biological target: human Peroxisome Proliferator-activated Receptor alpha (PPARa), PPARA (gene 5465) (UniProt Q07869); experiment: ATG_PPARa_TRANS: Attagene TRANS-FACTORIAL HepG2 Assay for human Peroxisome Proliferator-activated Receptor alpha (PPARa) (AID 2283001)
Outline: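 Transient HepG2 transfection, GAL4-UAS reporters, NR-Gal4 chimeras; 24 h compound exposure. Readout: reporter transcripts by RT-PCR, 6-FAM primer extension, HpaI digest, capillary electrophoresis. Positive direction vs DMSO baseline.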

[7] = TOX21_p53_BLA_p2_viability: Viability Assessment in the Tox21 HCT-116 p53 Agonism Beta-lactamase Assay, Phase 2 (AID 2283591);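 note: compound exposure lasted 16 h at 37 °C; actives lower the ATP signal meaning cytotoxicity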
Outline: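 HCT116 p53-bla cells, 4000/well, dosed after 5 h plating (217-fold dilution of DMSO stocks) and incubated 16 h at 37C. Viability taken as cellular ATP by CellTiter-Glo luminescence after 30 min RT; signal loss marks cytotoxicity.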

[8] = TOX21_p53_BLA_p3_viability: Viability Assessment in the Tox21 HCT-116 p53 Agonism Beta-lactamase Assay, Phase 3 (AID 2283593);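 note: cells exposed to compound for 16 h before reading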
Outline: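 HCT116 cells, 4000/well, dosed 5 h after plating by pin transfer (217-fold dilution from DMSO stock) and incubated 16 h at 37C, 5% CO2. Viability read as ATP luminescence with CellTiter-Glo after 30 min at room temperature.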

[9] = biological target: Cellular tumor antigen p53 (Homo sapiens) (UniProt P04637); experiment: TOX21_p53_BLA_p3_ratio: Tox21 HCT-116 p53 Agonism Beta-lactamase Assay, Ratio, Phase 3 (AID 2283596)
Outline: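 Cells were seeded at 4000/well, rested 5 h at 37C, then dosed with DMSO compound solutions (217-fold dilution) for 16 h. CCF4-AM substrate was loaded for 2 h at room temperature, and the 460/530 nm emission ratio was fitted for gain of signal versus DMSO.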

[10] = TOX21_p53_BLA_p5_viability: Viability Assessment in the Tox21 HCT-116 p53 Agonism Beta-lactamase Assay, Phase 5 (AID 2283600)
Outline: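 Here cell health was gauged by ATP levels in wells holding 4000 cells, each treated 16 h with DMSO-delivered compounds at 217-fold dilution; reduced luminescence marked toxicity.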

[11] = biological target: Cellular tumor antigen p53 (Homo sapiens) (UniProt P04637); experiment: TOX21_p53_BLA_p4_ratio: Tox21 HCT-116 p53 Agonism Beta-lactamase Assay, Ratio, Phase 4 (AID 2283601)
Outline: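 HCT-116 p53 beta-lactamase reporter cells (4000/well) preincubated 5 h, then compound (217-fold dilution of DMSO stock) for 16 h at 37C. CCF4-AM substrate added 2 h at room temperature; 460/530 nm emission ratio fitted upward versus DMSO.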

[12] = ATG_RORE_CIS: Attagene CIS-FACTORIAL HepG2 Assay for human RAR-related Orphan Receptor Element (RORE) (AID 2282959; active = hit-call score of the fitted dose curve at least 0.9, where 1 is the maximum; inactive = score below 0.9); details: HepG2 Attagene cis-factorial RORE reporter, mRNA; actives raise or lower the signal
Outline: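 Cells were HepG2 carrying transfected cis-regulated reporter constructs, dosed for 24 hours. Total RNA was reverse-transcribed and reporter cDNA amplified, fluorescently labeled and sized by capillary electrophoresis. Activity was fitted bidirectionally relative to DMSO.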

[13] = ATG_M_32_TRANS: Attagene TRANS-FACTORIAL HepG2 Assay for M32 Transcription Factor (Internal Marker) (AID 2282984); details: HepG2 Attagene TRANS M32 internal marker reporter;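 note: transcript level of a background control reporter unit measured by RT-PCR and capillary electrophoresis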
Outline: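 Read-out: fluorescent reporter cDNA fragments resolved by capillary electrophoresis after RT-PCR of total RNA. Transfected HepG2 cells were exposed to chemical for 24 h. Activity scored in the positive direction relative to DMSO.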

[14] = ATG_GRE_CIS: Attagene CIS-FACTORIAL HepG2 Assay for human Glucocorticoid Response Elements (GRE) (AID 2282947; active = hit-call score of the fitted dose curve at least 0.9, where 1 is the maximum; inactive = score below 0.9); details: HepG2 GRE cis-reporter, Attagene multiplex mRNA; actives raise or lower the signal
Outline: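 Read-out: fluorescent reporter-transcript fragments separated by capillary electrophoresis after RT-PCR. Transiently transfected HepG2 cells carrying cis-element-driven reporter units were dosed for 24 h; gain or loss of signal fitted against DMSO control.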

[15] = ATG_PBREM_CIS: Attagene CIS-FACTORIAL HepG2 Assay for human Phenobarbital-responsive Enhancer Module (PBREM) (AID 2282955; active = hit-call score of the fitted dose curve at least 0.9, where 1 is the maximum; inactive = score below 0.9); details: HepG2 PBREM cis-reporter, Attagene multiplexed transcription; actives raise or lower the signal
Outline: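 Fluorescence of labelled reporter cDNA fragments, resolved by capillary electrophoresis, gives mRNA induction in transfected HepG2 cells treated for 24 h; DMSO serves as negative control and baseline.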

[16] = biological target: Cellular tumor antigen p53 (Homo sapiens) (UniProt P04637); experiment: TOX21_p53_BLA_p2_ratio: Tox21 HCT-116 p53 Agonism Beta-lactamase Assay, Ratio, Phase 2 (AID 2283592)
Outline: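 DMSO-normalized, positive-direction endpoint derived from the 460 nm/530 nm FRET ratio in HCT116 p53 beta-lactamase reporter cells exposed 16 h at 37C and loaded with CCF4-AM for 2 h.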

[17] = biological target: Cellular tumor antigen p53 (Homo sapiens) (UniProt P04637); experiment: TOX21_p53_BLA_p5_ratio: Tox21 HCT-116 p53 Agonism Beta-lactamase Assay, Ratio, Phase 5 (AID 2283599)
Outline: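 HCT-116 p53-bla cells (4000/well) plated 5 h, dosed with compound (217-fold DMSO dilution) for 16 h at 37 C; CCF4-AM substrate 2 h at room temperature. Activity is the 460/530 nm emission ratio (405 nm excitation), fitted in gain-of-signal direction versus DMSO.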

[18] = ATG_SREBP_CIS: Attagene CIS-FACTORIAL HepG2 Assay for human Sterol Regulatory Element Binding (SREBP) (AID 2282962; active = hit-call score of the fitted dose curve at least 0.9, where 1 is the maximum; inactive = score below 0.9); details: HepG2 Attagene cis-factorial SREBP reporter, mRNA; actives raise or lower the signal
Outline: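 Readout: fluorescent reporter-transcript peaks resolved by capillary electrophoresis after RT-PCR. Cells were human HepG2 carrying transfected cis-promoter reporter constructs, dosed for 24 h. Gain or loss of signal was fitted against DMSO controls.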

[19] = ATG_NF_kB_CIS: Attagene CIS-FACTORIAL HepG2 Assay for human Nuclear Factor Kappa B (NF-kB) (AID 2282991; active = hit-call score of the fitted dose curve at least 0.9, where 1 is the maximum; inactive = score below 0.9); details: HepG2 Attagene cis-factorial NF-kB reporter mRNA; actives raise or lower the signal
Outline: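 Endogenous transcription factor activity in HepG2 was captured via cis-regulated reporter constructs; after 24 h dosing, reporter mRNA was reverse-transcribed, amplified, fluorescently labelled and sized by capillary electrophoresis, with activity fitted bidirectionally relative to DMSO.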

[20] = biological target: human Retinoid X Receptor beta (RXRb), RXRB (gene 6257) (UniProt P28702); experiment: ATG_RXRb_TRANS: Attagene TRANS-FACTORIAL HepG2 Assay for human Retinoid X Receptor beta (RXRb) (AID 2283013)
Outline: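 After a 24 h incubation with test chemical, transfected HepG2 cells carrying NR-Gal4 fusions and GAL4-UAS reporter transcription units yield RNA whose reporter cDNA is FAM-labelled, HpaI-cut and sized by capillary electrophoresis; increases over DMSO are scored.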

Measured: outcome

Chain of Hepatocyte nuclear factor 4-alpha (Homo sapiens) (P41235 whole entry, looked up): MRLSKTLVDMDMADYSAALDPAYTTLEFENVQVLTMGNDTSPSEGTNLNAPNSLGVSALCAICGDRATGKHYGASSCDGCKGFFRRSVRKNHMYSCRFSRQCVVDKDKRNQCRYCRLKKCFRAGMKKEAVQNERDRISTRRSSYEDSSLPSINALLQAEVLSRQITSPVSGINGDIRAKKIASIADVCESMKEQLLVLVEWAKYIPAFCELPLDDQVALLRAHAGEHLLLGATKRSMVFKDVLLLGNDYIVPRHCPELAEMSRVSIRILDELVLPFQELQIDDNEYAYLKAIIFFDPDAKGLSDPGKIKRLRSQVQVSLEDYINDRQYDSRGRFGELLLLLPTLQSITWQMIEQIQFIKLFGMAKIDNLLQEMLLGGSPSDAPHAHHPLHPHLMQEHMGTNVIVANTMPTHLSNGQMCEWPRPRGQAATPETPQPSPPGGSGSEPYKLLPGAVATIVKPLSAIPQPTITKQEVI
Chain of Hepatocyte nuclear factor 3-beta (Homo sapiens) (Q9Y261 whole entry, looked up): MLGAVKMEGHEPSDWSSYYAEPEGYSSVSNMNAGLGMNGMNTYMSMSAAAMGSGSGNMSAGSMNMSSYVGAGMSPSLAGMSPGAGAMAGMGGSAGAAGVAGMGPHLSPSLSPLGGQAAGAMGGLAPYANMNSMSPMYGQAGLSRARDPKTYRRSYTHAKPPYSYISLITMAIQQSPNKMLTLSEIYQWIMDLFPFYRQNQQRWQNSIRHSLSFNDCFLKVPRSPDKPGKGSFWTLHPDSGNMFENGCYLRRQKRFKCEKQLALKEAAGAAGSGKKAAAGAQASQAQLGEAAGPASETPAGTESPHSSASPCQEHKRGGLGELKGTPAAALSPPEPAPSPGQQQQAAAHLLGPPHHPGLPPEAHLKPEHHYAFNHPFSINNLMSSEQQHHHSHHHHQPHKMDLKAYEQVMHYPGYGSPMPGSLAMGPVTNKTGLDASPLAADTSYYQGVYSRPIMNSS
Chain of Retinoic acid receptor alpha (Homo sapiens) (P10276 whole entry, looked up): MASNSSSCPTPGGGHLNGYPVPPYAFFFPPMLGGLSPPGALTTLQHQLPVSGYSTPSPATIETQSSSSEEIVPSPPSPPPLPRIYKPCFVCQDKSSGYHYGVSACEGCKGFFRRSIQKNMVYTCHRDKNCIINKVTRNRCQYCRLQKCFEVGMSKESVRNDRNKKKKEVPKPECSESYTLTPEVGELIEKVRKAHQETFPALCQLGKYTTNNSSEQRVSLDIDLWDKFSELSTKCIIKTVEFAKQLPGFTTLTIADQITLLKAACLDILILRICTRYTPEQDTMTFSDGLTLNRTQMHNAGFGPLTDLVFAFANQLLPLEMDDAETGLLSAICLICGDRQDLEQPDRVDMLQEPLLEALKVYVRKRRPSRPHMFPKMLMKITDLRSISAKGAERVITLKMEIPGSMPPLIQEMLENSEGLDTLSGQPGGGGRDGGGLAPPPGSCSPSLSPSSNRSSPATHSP
Chain of Cellular tumor antigen p53 (Homo sapiens) (P04637 whole entry, looked up): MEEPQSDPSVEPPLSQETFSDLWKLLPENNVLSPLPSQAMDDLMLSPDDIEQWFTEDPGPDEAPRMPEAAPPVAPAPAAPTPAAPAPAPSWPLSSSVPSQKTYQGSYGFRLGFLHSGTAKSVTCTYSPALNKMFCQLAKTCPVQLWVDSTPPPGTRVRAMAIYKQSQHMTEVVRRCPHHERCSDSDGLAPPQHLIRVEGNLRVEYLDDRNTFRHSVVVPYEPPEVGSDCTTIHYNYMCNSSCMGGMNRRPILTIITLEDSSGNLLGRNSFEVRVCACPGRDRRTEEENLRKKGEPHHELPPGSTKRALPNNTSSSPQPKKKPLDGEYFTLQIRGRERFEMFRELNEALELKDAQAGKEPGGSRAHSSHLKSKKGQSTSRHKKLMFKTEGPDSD
Chain of human Peroxisome Proliferator-activated Receptor alpha (PPARa), PPARA (gene 5465) (Q07869 whole entry, looked up, the tested form may be a part): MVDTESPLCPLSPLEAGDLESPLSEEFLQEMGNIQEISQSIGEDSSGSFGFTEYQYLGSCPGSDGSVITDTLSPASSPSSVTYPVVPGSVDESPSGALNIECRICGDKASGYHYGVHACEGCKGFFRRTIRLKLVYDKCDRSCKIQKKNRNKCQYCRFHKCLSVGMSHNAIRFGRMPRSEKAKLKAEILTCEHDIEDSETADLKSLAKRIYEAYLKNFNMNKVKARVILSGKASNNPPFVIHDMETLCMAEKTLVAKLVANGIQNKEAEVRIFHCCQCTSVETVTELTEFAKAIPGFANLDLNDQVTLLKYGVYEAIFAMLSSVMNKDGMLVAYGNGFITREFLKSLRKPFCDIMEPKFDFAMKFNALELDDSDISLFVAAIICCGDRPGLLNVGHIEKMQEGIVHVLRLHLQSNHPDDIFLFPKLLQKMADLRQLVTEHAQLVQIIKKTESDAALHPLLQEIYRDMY
Chain of human Retinoid X Receptor beta (RXRb), RXRB (gene 6257) (P28702 whole entry, looked up, the tested form may be a part): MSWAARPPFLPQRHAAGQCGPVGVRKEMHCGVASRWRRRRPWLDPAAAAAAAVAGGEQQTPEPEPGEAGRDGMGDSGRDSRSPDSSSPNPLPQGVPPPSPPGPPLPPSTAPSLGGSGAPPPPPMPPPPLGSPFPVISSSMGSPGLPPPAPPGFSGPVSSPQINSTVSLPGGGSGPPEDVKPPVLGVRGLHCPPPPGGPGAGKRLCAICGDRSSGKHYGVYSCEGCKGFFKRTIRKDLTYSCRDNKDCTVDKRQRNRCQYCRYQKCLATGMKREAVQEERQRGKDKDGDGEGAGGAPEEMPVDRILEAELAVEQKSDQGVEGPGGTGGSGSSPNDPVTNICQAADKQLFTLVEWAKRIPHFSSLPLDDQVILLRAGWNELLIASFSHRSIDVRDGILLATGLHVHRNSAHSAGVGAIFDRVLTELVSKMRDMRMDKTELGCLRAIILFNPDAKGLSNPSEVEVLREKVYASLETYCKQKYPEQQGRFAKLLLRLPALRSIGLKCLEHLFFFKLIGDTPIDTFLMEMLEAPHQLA

Cc1ccccc1S(=O)(=O)O
inactive: [1] | [2] | [3] | [4] | [5] | [6] | [7] | [8] | [9] | [10] | [11]

CO[Si](CCCNCCN)(OC)OC
inactive: [1] | [2] | [3] | [12] | [4] | [13] | [6]

CCC(C)=NO
not listed: [10] | [11] | [12] | [18] | [19] | [20]
inactive: all other assays above

CCC(C)C1N=C(C)C(C)S1 (configuration not stated)
not listed: [2] | [3] | [4] | [6] | [8] | [10] | [15] | [16]
inactive: all other assays above

Oc1cccc2ccccc12
not listed: [1] | [3] | [4] | [9] | [13]
inactive: all other assays above

CC/C=C\CCCCCO
not listed: [1] | [5] | [11] | [13] | [18] | [19] | [20]
inactive: all other assays above
